Hit rate of the full screen: of about 4,800 compounds, about 420 (8.8%) showed an effect of 50% or more. For the sample, strong results were picked, then their nearest neighbours and some compounds at random.
test system: Plasmodium falciparum; assay: Confirmatory screen in NF54 nanoGlo assay, in single point, at 2uM, 72h; type: functional, Erythrocyte; details: timepoint 72 hour

SMILES	% Inhibition [%]
COc1ccccc1[C@H]1CC(O)=Nc2c1ncn2-c1cc(F)ccc1F	-3
CS(=O)(=O)Nc1nc2c(s1)CN(C(=O)c1ccc3c(c1)CCC=C3)CC2	0
O=S(=O)(NC1CCCCC1)c1ccc(Cl)c(S(=O)(=O)NC2CCCCC2)c1	0
COC(=O)CN(C(C)C)S(=O)(=O)c1cc(Cl)cc(Cl)c1	3
Cc1cccc(NC(=O)N2CCCCCC2)n1	1
Cn1cccc1CNCc1ccncc1	0
O=C(CCc1nc(CN2CCN(S(=O)(=O)c3ccc(F)cc3)CC2)no1)N1CCCC1	-4
O=C(Nc1nc2cccc(Cl)c2o1)c1cccc(F)c1	92
Cc1nc2ccccc2cc1OCc1ccc(F)cc1	3
NC[C@H]1CN(CCc2cccc(Cl)c2)C(=O)O1	-8
Cc1cccc(NC(=O)CS(=O)(=O)Cc2cc(Cl)cc3c2OCOC3)c1C	-10
O=C(Cn1cnc2cc3c(cc21)OCCCO3)N1CCc2ccccc21	0
Cc1nc2cc(F)ccc2cc1C(=O)N1CCN(S(=O)(=O)c2ccc(Br)cc2)CC1	0
Cc1nc(-c2ccc(N3CCC(NCCCn4ccnc4)CC3)cc2)cs1	12
CC[n+]1c(/C=C/N(C)c2ccccc2)oc2ccc(-c3ccccc3)cc21	89
COc1ccc(-c2c[n+](-c3ccc(Cl)cc3)c3n2CCCCC3)cc1	60
Cc1nc(Cc2nc(O)cs2)sc1C	-20
CCOC(=O)c1ncn(C2CCCCC2)c1N	1
O=C1C[C@H](c2cccnc2)c2cnn(C3CCCC3)c2N1	6
CN1CCC(N2CCN(Cc3ccc4cc(O)ccc4c3)CC2)CC1	46
CC[C@H]1C[C@@H]1CNC(=O)c1cccc(NC(=O)c2ccco2)c1	-7
COc1ccc(F)cc1S(=O)(=O)N1CCc2noc(N)c2C1	68
Cc1nonc1N(Cc1ccc(Cl)cc1Cl)S(=O)(=O)c1ccccc1	-22
O=C(NC1=NN2C(=NC(c3ccc(Cl)cc3)=C[C@H]2c2ccc(F)cc2)N1)c1ccc(Cl)cc1	32
CCOC(=O)CCn1cc(F)c(=O)[nH]c1=O	77

SMILES	% Inhibition [%]
NS(=O)(=O)c1ccc(-c2noc(C3(c4cccc(F)c4)CCC3)n2)cc1	-9
Cc1ccccc1CNC(=O)[C@H]1CCCN(c2nc3ccccc3[nH]c2=O)C1	-1
O=C(N[C@@H](N1CCCCC1)C(Cl)(Cl)Cl)c1cccnc1	2
NCc1cccc(C(=O)N2CCc3cc4ccc3[C@@H]2c2cccc(c2)OCCCNC(=O)c2cc(ccc2O)O4)c1	93
Cc1c(-c2nn(-c3ccccc3)c(-c3cnn(C)c3C)c2Cl)cnn1C	-4
COc1cccc(CNCCCN2CCOCC2)c1OCc1ccc(Cl)cc1Cl	-1
Brc1cncnc1N1CCC[C@H](c2nnn[nH]2)C1	-15
O=C(NCc1cccnc1Oc1ccccc1)c1cccnc1	5
CC1CC(NS(=O)(=O)CCCC(F)(F)F)CCN1 (stereo not given)	-4
Cc1nn(CCC(=O)NC2CCCC2)cc1Br	-10
COc1ccc(C(=O)N2CC[C@H](CC(=O)N3CCOCC3)C2)cc1	-9
Fc1cnc(OC2Cc3ccccc3C2)nc1	57
Cc1nn(-c2nc3ccccc3[nH]2)c2c1[C@@H](c1cccnc1)CC(=O)N2	79
CC(C)(C)OC(=O)N1CCC[C@H]1C(=O)n1ccnc1	-2
Nc1nc(N2CCN(c3ccc(F)c(Cl)c3)CC2)cc([C@H]2C[C@@H](N)C2)n1	32
O=C(CCn1c(=O)[nH]c2ccsc2c1=O)NCc1ccccc1	37
N#CC(c1ccc(Cl)cc1)N1N=C(c2ccccc2)CC1c1ccccc1 (stereo not given)	4
C[C@H](NC(=O)c1nnn(C)c1C(F)(F)F)c1cscn1	7
CC(NC(=O)N1CCCCC1)(C(F)(F)F)C(F)(F)F	7
O=C(CN1C=CCC=C1c1nc(-c2ccc(Br)cc2)cs1)c1ccccc1	35
CC(=O)Nc1cc(NC(=O)c2cccc[n+]2[O-])c(F)cc1F	-2
FC(F)Oc1cccc(-c2cc(C(F)(F)F)c3c(-c4ccc5c(c4)OCO5)noc3n2)c1	8
Cc1cc(NC(=O)c2cccc(S(=O)(=O)NC3CC3)c2)no1	-8
CCn1cc(Cl)c(C(=O)N2N=C3/C(=C/c4ccc(C)cc4)CCCC3C2c2ccc(C)cc2)n1 (stereo not given)	7
CC(C)c1cccc(CN2C(=O)N[C@]3(CC(C)(C)OC3(C)C)C2=O)n1	-6

SMILES	% Inhibition [%]
Cc1ccc(Cc2nc(N3CCCN(C(=O)c4ccc(C)cc4)CC3)c3cnn(-c4ccccc4)c3n2)cc1	3
Oc1cc(OCc2ccccc2F)ccc1-c1[nH]ncc1-c1ccccc1	75
Cc1cc2nc(C)c3c(n2n1)N(Cc1ccccc1Cl)CC3	-2
CN(C)c1ccc(C(=O)N[C@@]2(C)CCS(=O)(=O)C2)cc1	-6
CN(C)CCNCc1ccc(Cl)c(Cl)c1	-11
O=S1(=O)CCN(C2CCN(Cc3c(F)cccc3F)CC2)CC1	4
COC(=O)c1c(NC(C)=O)c2cc(NC3CCOCC3)cnc2n1CCc1ccc(OC)cc1	70
CN(C)c1nc(CN2CCC[C@H](c3n[nH]c(-c4ccccc4)n3)C2)ns1	-1
CS(=O)(=O)N(CCCC(=O)NCc1ccc2c(c1)OCO2)c1ccc(F)cc1	-2
CC[n+]1ccc(-c2ncc(-c3ccc(C(C)(C)C)cc3)o2)cc1	63
CNC(=O)c1cc(Br)cnc1NC	3
CCCOc1cc2nc(C(F)(F)F)cc(-c3cccs3)c2cc1OCCC	-4
CN(C(=O)Cn1cnc2nc(N3CCC(C(=O)NC4CC4)CC3)sc2c1=O)c1ccccc1	-14
O=C(Cc1cccs1)NC1CCN(c2nnc3ccc(Cl)cn23)CC1	-12
CC[n+]1c(C)sc2cc(-c3ccccc3)sc21	-15
O=S(=O)(Nc1nncs1)c1cccs1	-10
Cn1c(=O)c2c(-c3ccc(Cl)cc3)n(-c3cccc4cccc(N)c34)cc2n(C)c1=O	91
CC(C)c1cccc(Nc2nc3ccncc3n(C(C)C)c2=O)c1	95
COCCN(CC1CN(Cc2ccccc2OC)CC1c1ccccc1OC)C(=O)COC (stereo not given)	-2
CC(C)N(C(=O)c1cc(O)nc2ccccc12)C1CC1	-2
CC(Oc1ccc2c(c1)C(c1ccccc1)N(Cc1ccccc1F)CC2)C(=O)NC1CC1 (stereo not given)	56
CC1(C)Oc2cc(S(=O)(=O)NC3CCCCC3)ccc2NC1=O	-14
N#Cc1nc(COc2cccc(Cl)c2)oc1NC[C@H]1CCCO1	-1
O=C(N[C@H]1CCCc2occc21)c1ccco1	0
CC(C)c1cc(C(=O)N2CC3CC4CC3C2C4O)n[nH]1 (stereo not given)	1

SMILES	% Inhibition [%]
CN(C)Cc1cn(C[C@H]2C[C@@H](NC(=O)Nc3ccc4c(c3)OCCO4)[C@H](O)[C@@H]2O)nn1	0
O=C(CCC(=O)c1ccc(F)cc1F)NS(=O)(=O)c1cccnc1	-4
Cc1ccccc1-c1nc2cc(NS(=O)(=O)c3ccccc3)ccc2o1	2
CCCN1CC(=O)N(c2ccc(C)cc2)[C@@H]2CS(=O)(=O)C[C@@H]21	4
O=C1N[C@H]2C[C@@H](C(=O)NC[C@H]3O[C@H](CCOc4cc(-c5ccccc5)ccc41)CC[C@@H]3O)N(Cc1ccc(Cl)c(F)c1)C2	-1
CC1=NN(c2ccccc2)C(O)C1C(c1ccccc1O)C1C(C)=NN(c2ccccc2)C1O (stereo not given)	-7
Cc1ccc(CNC(=O)c2nc(-c3ccncc3)cs2)o1	7
COc1ccc(CN2CC[C@@H]3C(=O)NCCCCCCN(Cc4ccncc4)[C@@H]3C2)cc1Cn1ccnc1	47
COc1cc(C(=O)N2CCN(c3ccccc3)CC2)cc2occc12	-2
Oc1ccc2cc(CN3CCC[C@H](CN4CCCC4)C3)ccc2c1	17
COc1ccc(NC(=O)Cc2c(C)nn(-c3nc(C)cs3)c2O)c(OC)c1	-7
Cc1ccc(NS(=O)(=O)c2ccc(NC(=O)Cc3ccccc3)cc2)cc1C	2
O=C(c1cccc(C(=O)N2CCN(C(c3ccccc3)c3ccccc3)CC2)c1)N1CCN(C(c2ccccc2)c2ccccc2)CC1	63
c1cc([C@@H]2CCCCN2c2nc(C3CC3)ns2)n[nH]1	2
COc1cccc(CNCc2ccc3c(c2)OCO3)c1OCc1ccc(Cl)cc1Cl	-3
CCOc1cc(C)ccc1S(=O)(=O)NC(C)C	-3
CCCOc1cccc2c(NC3CCN(CCOC)CC3)ccnc12	22
COc1cc(C(c2c(C)n(C)n(-c3ccccc3)c2=O)c2c(C)n(C)n(-c3ccccc3)c2=O)c(Br)c(Br)c1OCc1ccccc1	7
COCCCn1c(COc2ccc(OC)cc2)n[nH]c1=O	1
COc1ccc(-c2cc(C(=O)Nc3ncc[nH]3)n[nH]2)cc1OC	29
COc1ccc(-n2nc(C)c(Cc3ccc(Cl)cc3)c2O)cc1	0
Cc1c(NS(=O)(=O)c2ccc(Cl)cc2)c(-n2cnnc2)nn1C	-7
c1coc(CNc2nc(Nc3cccc4ccccc34)nc3ccccc23)c1	20
c1ccc(Cn2ncc3cc(-c4nc(C5CC5)no4)cnc32)cc1	3
CC(=O)Nc1cc2c(cc1NC(C)=O)N(C(C)=O)CC2	-15
